Hit rate of the full screen: of about 5,500 compounds, about 2,000 (36%) were called active. Another 18% or so got no clear call; they are omitted. Rule as the data show it: active = normalized growth mostly below about 0.91 (no sharp cut-off); inconclusive = no clear call, values can overlap the other calls; inactive = mostly above about 0.92. Some of the results follow.
Assay: chemical genetic growth profiling, strain panel (AID 1159580);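 also: tested at 20 µM; growth read once vehicle control cultures reached saturation at 30 °C; 1 = growth at the plate median or of vehicle wells; lower values mean less growth of the strain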
Conditions: S. cerevisiae deletion strains, growth OD
[1] = locus YAR019C, strain CDC15, hits give low values
[2] = locus YBL105C, strain PKC1, hits give low values
[3] = locus YBR135W, strain CKS1, hits give low values
[4] = locus YBR136W, strain MEC1, hits give low values
[5] = locus YBR160W, strain CDC28, hits give low values
[6] = locus YDL017W, strain CDC7, hits give low values
[7] = locus YDL028C, strain MPS1, hits give low values
[8] = locus YDL101C, strain DUN1, hits give low values
[9] = locus YDL108W, strain KIN28, hits give low values
[10] = locus YDL214C, strain PRR2, hits give low values
[11] = locus YDR052C, strain DBF4, hits give low values
[12] = locus YDR054C, strain cdc34, hits give low values
[13] = locus YDR226W, strain ADK1, hits give low values
[14] = locus YDR477W, strain SNF1, hits give low values
[15] = locus YER123W, strain YCK3, hits give low values
[16] = locus YER133W, strain GLC7, hits give low values
[17] = locus YFL009W, strain cdc4, hits give low values
[18] = locus YFL029C, strain CAK1, hits give low values
[19] = locus YFR003C, strain YPI1, hits give low values
[20] = locus YFR019W, strain FAB1, hits give low values
[21] = locus YFR028C, strain CDC14, hits give low values
[22] = locus YGR040W, strain KSS1, hits give low values
[23] = locus YGR052W, strain FMP48, hits give low values
[24] = locus YGR092W, strain DBF2, hits give low values
[25] = locus YHR079C, strain IRE1, hits give low values
[26] = locus YHR082C, strain KSP1, hits give low values
[27] = locus YHR205W, strain SCH9, hits give low values
[28] = locus YIL147C, strain SLN1, hits give low values
[29] = locus YJL095W, strain BCK1, hits give low values
[30] = locus YJL157C, strain FAR1, hits give low values
[31] = locus YJR016C, strain ILV3, hits give low values
[32] = locus YJR066W, strain TOR1 (second series), hits give low values
[33] = locus YJR066W, strain TOR1, hits give low values
[34] = locus YKL048C, strain ELM1, hits give low values
[35] = locus YKL067W, strain YNK1, hits give low values
[36] = locus YKL101W, strain HSL1, hits give low values
[37] = locus YKL193C, strain SDS22, hits give low values
[38] = locus YKL203C, strain TOR2, hits give low values
[39] = locus YLR113W, strain HOG1, hits give low values
[40] = locus YLR133W, strain CKI1, hits give low values
[41] = locus YLR403W, strain SFP1, hits give low values
[42] = locus YML070W, strain DAK1, hits give low values
[43] = locus YMR001C, strain CDC5, hits give low values
[44] = locus YMR205C, strain PFK2 (second series), hits give low values
[45] = locus YMR277W, strain FCP1, hits give low values
[46] = locus YNL006W, strain LST8, hits give low values
[47] = locus YNL020C, strain ARK1, hits give low values
[48] = locus YNL161W, strain CBK1, hits give low values
[49] = locus YNL183C, strain NPR1, hits give low values
[50] = locus YNL207W, strain RIO2, hits give low values
[51] = locus YNL222W, strain SSU72, hits give low values
[52] = locus YNL307C, strain MCK1 (second series), hits give low values
[53] = locus YOL078W, strain AVO1, hits give low values
[54] = locus YOL136C, strain PFK27, hits give low values
[55] = locus YOR061W, strain CKA2, hits give low values
[56] = locus YOR119C, strain RIO1, hits give low values
[57] = locus YOR231W, strain MKK1, hits give low values
[58] = locus YOR329C, strain SCD5, hits give low values
[59] = locus YPL031C, strain PHO85, hits give low values
[60] = locus YPL153C, strain RAD53, hits give low values
[61] = locus YPL204W, strain HRR25, hits give low values
[62] = locus YPL209C, strain IPL1, hits give low values
[63] = locus YPL256C, strain CLN2, hits give low values
[64] = locus YPR025C, strain CCL1, hits give low values
[65] = locus YPR111W, strain DBF20, hits give low values
[66] = strain NNK1, hits give low values
[67] = strain TSCII, hits give low values

Measured: normalized growth

C#CCSC1=NNC(c2ccccn2)S1 (stereo not drawn)
inactive: [2] 0.945 | [3] 0.928 | [4] 0.924 | [5] 0.932 | [6] 0.947 | [7] 0.917 | [9] 0.932 | [11] 0.94 | [13] 0.975 | [19] 0.957 | [28] 0.932 | [62] 0.951 | [64] 0.931 | [65] 0.928
active: [1] 0.583 | [8] 0.45 | [10] 0.163 | [12] 0.531 | [14] 0.136 | [15] 0.125 | [16] 0.162 | [17] 0.573 | [18] 0.517 | [20] 0.111 | [21] 0.763 | [22] 0.176 | [23] 0.175 | [24] 0.119 | locus YHR030C, strain SLT2, hits give low values 0.135 | [25] 0.122 | [26] 0.21 | [27] 0.123 | [29] 0.129 | [30] 0.119 | [31] 0.596 | [32] 0.124 | [33] 0.172 | [34] 0.262 | [35] 0.137 | [36] 0.173 | [37] 0.618 | [38] 0.153 | [39] 0.225 | [40] 0.152 | [41] 0.045 | [42] 0.12 | [43] 0.821 | [44] 0.167 | [45] 0.481 | [46] 0.892 | [47] 0.137 | [48] 0.738 | [49] 0.171 | [50] 0.811 | [51] 0.635 | [52] 0.151 | [53] 0.527 | [54] 0.13 | [55] 0.183 | [56] 0.139 | [57] 0.149 | [58] 0.855 | [59] 0.162 | [60] 0.126 | [61] 0.141 | [63] 0.149 | [66] 0.408 | [67] 0.541

O=C(CSC1=NNC(c2ccccn2)S1)Nc1ccccc1 (stereo not drawn)
inactive: [1] 1 | [2] 0.998 | [3] 0.994 | [4] 1 | [5] 1 | [6] 1.01 | [7] 0.998 | [8] 0.997 | [9] 1 | locus YDL132W, strain cdc53, hits give low values 0.995 | [10] 0.984 | [11] 0.994 | [12] 1 | [13] 1 | [14] 0.971 | [15] 0.951 | [16] 0.962 | [17] 1 | [18] 0.998 | [19] 1.01 | [20] 0.966 | [21] 1 | [22] 0.976 | [23] 1.08 | [24] 0.929 | [25] 1.08 | [26] 1.27 | [27] 0.97 | [28] 1 | [29] 1.08 | locus YJL128C, strain PBS2, hits give low values 0.976 | [30] 0.934 | [31] 1 | [32] 0.942 | [33] 1.27 | [34] 0.949 | [35] 0.987 | [36] 0.981 | [37] 0.997 | [38] 1.03 | [39] 1.06 | [40] 0.933 | [41] 0.92 | [42] 0.966 | [43] 1 | [44] 0.955 | [45] 1 | [46] 1.02 | [47] 0.936 | [48] 0.999 | [49] 1.01 | [50] 0.995 | [51] 1 | [52] 0.949 | [53] 0.995 | [54] 0.967 | [55] 0.96 | [56] 0.973 | [57] 1.11 | [58] 1 | [59] 0.973 | [60] 0.955 | [61] 0.923 | [62] 1 | [63] 1.03 | [64] 0.999 | locus YPR106W, strain ISR1, hits give low values 1.01 | [65] 1.01 | [66] 0.995 | [67] 0.996
